A number with no mark means an inactive call. Records with an inconclusive call do not appear. Entries that show only a call come without a potency. Calls of active or inactive are those of the source. Unless noted, calls come from the whole dose curve; as a rule, active = well fitted curve in the direction sought with a large enough effect in the repeat runs; inconclusive = weak or mixed curves; inactive = no such curve, though single readings can be large; an effect the other way counts as inactive or inconclusive.
How the values were obtained:
[1] = Human pregnane X receptor (PXR) small molecule agonists, qHTS cell viability counter screen (AID 1346977); note: nearly all actives have a fitted effect of over 50% in size; note: potency is the fitted concentration of half-maximal effect
How it was run: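 Measures live-cell protease fluorescence (CellTiter-Fluor) in PXR-Luc HepG2 cells treated 24hr with compounds at 37C. Cells had 5hr to attach before pin transfer of DMSO solutions.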

[2] = Caspase-3/7 induction in HepG2 cells by small molecules, qHTS assay (AID 1346978); note: nearly all actives have a fitted effect of over 15% in size; note: potency is the fitted concentration of half-maximal effect
How it was run: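 Caspase-3/7 induction was measured by Caspase-Glo 3/7 luminescence (30 min, room temperature) after a 17 hr compound exposure of wild-type HepG2 cells seeded at 2,000 per well and pre-incubated 5 hr.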

[3] = Caspase-3/7 induction in CHO-K1 cells by small molecules, qHTS cell viability counter screen (AID 1346979); note: nearly all actives have a fitted effect of over 35% in size; note: potency is the fitted concentration of half-maximal effect
How it was run: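 In the same wells as the caspase read, viability of compound-treated wild-type CHO-K1 cells was assessed using CellTiter-Fluor, added after 16hr at 37C and measured by fluorescence following 1hr further incubation.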

[4] = Caspase-3/7 induction in CHO-K1 cells by small molecules, qHTS assay (AID 1346980); note: nearly all actives have a fitted effect of over 15% in size; note: potency is the fitted concentration of half-maximal effect
How it was run: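 Luminescent Caspase-Glo 3/7 read (30min, room temperature) quantified apoptosis induction. Cells were wild-type CHO-K1, treated with compound for 17hr at 37 C and 5% CO2.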

[5] = Caspase-3/7 induction in HepG2 cells by small molecules, qHTS cell viability counter screen (AID 1346981); note: nearly all actives have a fitted effect of over 30% in size; note: potency is the fitted concentration of half-maximal effect
How it was run: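 HepG2, WT, 2,000 cells/well; 5 hr pre-incubation 37 C/5% CO2; compound pin-transferred from DMSO; 16 hr exposure; CellTiter-Fluor, 1 hr; fluorescence read.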

[6] = molecular target: Acetylcholinesterase (Homo sapiens) (UniProt P22303); assay: Acetylcholinesterase (AChE) small molecule antagonists: colormetric cell-based qHTS assay (AID 1347395; calls by dose curve; note: nearly all actives have a fitted effect of over 30% in size; note: potency is the fitted concentration of half-maximal effect)
Acetylcholinesterase (Homo sapiens), sequence (P22303 whole entry, looked up): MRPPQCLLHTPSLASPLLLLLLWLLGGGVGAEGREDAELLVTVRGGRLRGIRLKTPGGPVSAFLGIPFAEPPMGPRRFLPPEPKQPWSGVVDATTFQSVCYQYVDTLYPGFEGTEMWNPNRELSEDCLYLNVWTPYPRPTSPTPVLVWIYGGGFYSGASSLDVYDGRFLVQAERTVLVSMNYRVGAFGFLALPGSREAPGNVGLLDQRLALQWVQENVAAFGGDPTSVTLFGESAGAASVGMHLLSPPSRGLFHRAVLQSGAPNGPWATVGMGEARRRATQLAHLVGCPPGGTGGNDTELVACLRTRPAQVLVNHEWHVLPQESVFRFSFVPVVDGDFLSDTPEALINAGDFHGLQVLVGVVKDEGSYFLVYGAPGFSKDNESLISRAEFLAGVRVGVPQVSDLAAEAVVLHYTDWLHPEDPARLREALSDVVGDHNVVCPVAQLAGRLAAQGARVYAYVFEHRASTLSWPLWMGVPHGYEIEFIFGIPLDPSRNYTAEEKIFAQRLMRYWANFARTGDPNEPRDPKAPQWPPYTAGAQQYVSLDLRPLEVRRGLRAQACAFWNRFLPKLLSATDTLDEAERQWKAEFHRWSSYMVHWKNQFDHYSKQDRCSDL
How it was run: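 Endogenous AChE of human neuroblastoma SH-SY5Y cells was measured with an Ellman-type DTNB/acetylthiocholine mix. Compound pretreatment lasted 30 min at 37 C; substrate reaction ran 90 min at 37 C.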

[7] = molecular target: Acetylcholinesterase (Homo sapiens) (UniProt P22303); assay: Acetylcholinesterase (AChE) small molecule antagonists: enzyme-based qHTS assay (AID 1347397; calls by dose curve; note: nearly all actives have a fitted effect of over 55% in size; note: potency is the fitted concentration of half-maximal effect); conditions: Potency: AChE enzyme activity inhibition
How it was run: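 rhAChE 50 mU/mL (dispensed) + cpd or DMSO, 30 min RT; add DTNB/acetylthiocholine cocktail, 10 min RT; colorimetric thiocholine readout. qHTS, 1536-well format.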

[8] = molecular target: Acetylcholinesterase (Homo sapiens) (UniProt P22303); assay: Acetylcholinesterase (AChE) small molecule antagonists: fluorescence cell-based qHTS assay (AID 1347398; calls by dose curve; note: nearly all actives have a fitted effect of over 50% in size; note: potency is the fitted concentration of half-maximal effect); conditions: Potency: AChE activity
How it was run: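 Read-out is Thiolite Green fluorescence at Ex/Em = 490/520 nm, formed by reaction with thiocholine released when cellular AChE in SH-SY5Y cells hydrolyzes acetylthiocholine. Compounds were preincubated 30 min at 37 C before substrate.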

[9] = molecular target: Acetylcholinesterase (Homo sapiens) (UniProt P22303); assay: Acetylcholinesterase (AChE) small molecule antagonists: enzyme-based qHTS assay with human liver microsomes (AID 1347399; calls by dose curve; note: nearly all actives have a fitted effect of over 60% in size; note: potency is the fitted concentration of half-maximal effect); conditions: Potency: qHTS inhibition
How it was run: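 Recombinant human AChE (50 mU/mL in the enzyme mix) and human liver microsomes (0.25 mg/mL final) were preincubated with compound and NADPH (0.25 mg/mL final) for 30 min at 37 C. Acetylthiocholine/DTNB was then added; thiocholine was read colorimetrically after 10 min at room temperature.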

[10] = molecular target: Cytochrome P450 2D6 (Homo sapiens) (UniProt P10635); assay: Cytochrome P450 Family 2 Subfamily D Member 6 (CYP2D6) small molecule antagonists: luciferase reporter qHTS assay (AID 1671196); note: nearly all actives have a fitted effect of over 50% in size; note: potency is the fitted concentration of half-maximal effect
Cytochrome P450 2D6 (Homo sapiens), sequence (P10635 whole entry, looked up): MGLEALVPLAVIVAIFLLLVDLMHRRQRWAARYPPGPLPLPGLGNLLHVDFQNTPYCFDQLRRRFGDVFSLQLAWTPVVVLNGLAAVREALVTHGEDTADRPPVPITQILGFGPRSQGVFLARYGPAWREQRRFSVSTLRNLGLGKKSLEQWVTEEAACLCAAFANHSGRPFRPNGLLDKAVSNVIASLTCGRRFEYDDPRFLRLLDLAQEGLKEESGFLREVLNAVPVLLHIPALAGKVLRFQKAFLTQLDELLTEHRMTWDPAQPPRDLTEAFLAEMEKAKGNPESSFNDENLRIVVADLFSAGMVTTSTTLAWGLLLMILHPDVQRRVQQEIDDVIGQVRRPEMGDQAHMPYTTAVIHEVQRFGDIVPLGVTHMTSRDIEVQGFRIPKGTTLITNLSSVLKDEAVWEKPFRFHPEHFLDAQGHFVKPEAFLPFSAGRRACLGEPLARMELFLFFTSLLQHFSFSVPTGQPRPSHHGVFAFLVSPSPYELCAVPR
How it was run: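 Read-out is luminescence from luciferin formed by CYP2D6 turnover of a proluciferin substrate, recorded as relative luminescence units. Reactions ran 1 h at room temperature after NADPH regeneration solution was added.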

[11] = molecular target: Cytochrome P450 2C19 (Homo sapiens) (UniProt P33261); assay: Cytochrome P450 Family 2 Subfamily C Member 19 (CYP2C19) small molecule antagonists: luciferase reporter qHTS assay (AID 1671197); note: nearly all actives have a fitted effect of over 65% in size; note: potency is the fitted concentration of half-maximal effect
Cytochrome P450 2C19 (Homo sapiens), sequence (P33261 whole entry, looked up): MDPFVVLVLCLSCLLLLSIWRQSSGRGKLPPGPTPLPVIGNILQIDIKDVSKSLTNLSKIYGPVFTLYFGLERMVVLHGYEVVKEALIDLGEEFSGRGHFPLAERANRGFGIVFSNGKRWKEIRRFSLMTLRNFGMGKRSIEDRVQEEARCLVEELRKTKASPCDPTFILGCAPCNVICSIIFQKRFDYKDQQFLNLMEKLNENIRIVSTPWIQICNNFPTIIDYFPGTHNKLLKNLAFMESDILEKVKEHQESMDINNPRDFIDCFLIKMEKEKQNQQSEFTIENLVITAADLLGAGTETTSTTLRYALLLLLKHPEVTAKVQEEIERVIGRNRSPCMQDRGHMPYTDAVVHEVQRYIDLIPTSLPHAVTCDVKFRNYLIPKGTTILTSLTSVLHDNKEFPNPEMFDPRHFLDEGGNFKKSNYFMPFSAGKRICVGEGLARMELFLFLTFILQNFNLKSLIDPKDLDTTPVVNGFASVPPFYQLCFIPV
How it was run: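 First, compounds are pinned into enzyme-substrate mix and held 10 min at room temperature. Second, NADPH regeneration solution is added and plates incubate 1 h at 37C. Third, detection reagent is added and luminescence read after 20 min.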

[12] = molecular target: Cytochrome P450 2C9 (Homo sapiens) (UniProt P11712); assay: Cytochrome P450 Family 2 Subfamily C Member 9 (CYP2C9) small molecule antagonists: luciferase reporter qHTS assay (AID 1671198); note: nearly all actives have a fitted effect of over 50% in size; note: potency is the fitted concentration of half-maximal effect
Cytochrome P450 2C9 (Homo sapiens), sequence (P11712 whole entry, looked up): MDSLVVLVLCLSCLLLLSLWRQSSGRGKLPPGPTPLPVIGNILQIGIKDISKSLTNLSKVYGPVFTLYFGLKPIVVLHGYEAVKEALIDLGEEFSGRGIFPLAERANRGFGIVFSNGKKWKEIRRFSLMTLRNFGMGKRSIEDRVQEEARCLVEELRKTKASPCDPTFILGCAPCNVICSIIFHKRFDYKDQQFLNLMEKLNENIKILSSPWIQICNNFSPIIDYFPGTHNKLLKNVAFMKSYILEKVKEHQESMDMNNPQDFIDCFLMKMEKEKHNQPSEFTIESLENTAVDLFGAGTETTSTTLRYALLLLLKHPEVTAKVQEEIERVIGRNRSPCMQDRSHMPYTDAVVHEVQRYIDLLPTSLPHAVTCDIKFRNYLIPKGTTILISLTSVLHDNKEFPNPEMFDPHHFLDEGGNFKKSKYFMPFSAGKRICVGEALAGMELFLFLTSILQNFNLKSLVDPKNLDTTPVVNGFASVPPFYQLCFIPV
How it was run: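 Enzyme-substrate mix preincubated with compound 10 min at room temperature; reaction started with NADPH regeneration solution, 1 h 37C. Luminescent luciferin product read after 20 min detection reagent.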

[13] = molecular target: Voltage-gated inwardly rectifying potassium channel KCNH2 (Homo sapiens) (UniProt Q12809); assay: Human Ether-a-go-go-Related Gene (hERG) channel small molecule antagonists: fluorescence cell-based qHTS assay (AID 1671200); note: nearly all actives have a fitted effect of over 50% in size; note: potency is the fitted concentration of half-maximal effect
Voltage-gated inwardly rectifying potassium channel KCNH2 (Homo sapiens), sequence (Q12809 whole entry, looked up): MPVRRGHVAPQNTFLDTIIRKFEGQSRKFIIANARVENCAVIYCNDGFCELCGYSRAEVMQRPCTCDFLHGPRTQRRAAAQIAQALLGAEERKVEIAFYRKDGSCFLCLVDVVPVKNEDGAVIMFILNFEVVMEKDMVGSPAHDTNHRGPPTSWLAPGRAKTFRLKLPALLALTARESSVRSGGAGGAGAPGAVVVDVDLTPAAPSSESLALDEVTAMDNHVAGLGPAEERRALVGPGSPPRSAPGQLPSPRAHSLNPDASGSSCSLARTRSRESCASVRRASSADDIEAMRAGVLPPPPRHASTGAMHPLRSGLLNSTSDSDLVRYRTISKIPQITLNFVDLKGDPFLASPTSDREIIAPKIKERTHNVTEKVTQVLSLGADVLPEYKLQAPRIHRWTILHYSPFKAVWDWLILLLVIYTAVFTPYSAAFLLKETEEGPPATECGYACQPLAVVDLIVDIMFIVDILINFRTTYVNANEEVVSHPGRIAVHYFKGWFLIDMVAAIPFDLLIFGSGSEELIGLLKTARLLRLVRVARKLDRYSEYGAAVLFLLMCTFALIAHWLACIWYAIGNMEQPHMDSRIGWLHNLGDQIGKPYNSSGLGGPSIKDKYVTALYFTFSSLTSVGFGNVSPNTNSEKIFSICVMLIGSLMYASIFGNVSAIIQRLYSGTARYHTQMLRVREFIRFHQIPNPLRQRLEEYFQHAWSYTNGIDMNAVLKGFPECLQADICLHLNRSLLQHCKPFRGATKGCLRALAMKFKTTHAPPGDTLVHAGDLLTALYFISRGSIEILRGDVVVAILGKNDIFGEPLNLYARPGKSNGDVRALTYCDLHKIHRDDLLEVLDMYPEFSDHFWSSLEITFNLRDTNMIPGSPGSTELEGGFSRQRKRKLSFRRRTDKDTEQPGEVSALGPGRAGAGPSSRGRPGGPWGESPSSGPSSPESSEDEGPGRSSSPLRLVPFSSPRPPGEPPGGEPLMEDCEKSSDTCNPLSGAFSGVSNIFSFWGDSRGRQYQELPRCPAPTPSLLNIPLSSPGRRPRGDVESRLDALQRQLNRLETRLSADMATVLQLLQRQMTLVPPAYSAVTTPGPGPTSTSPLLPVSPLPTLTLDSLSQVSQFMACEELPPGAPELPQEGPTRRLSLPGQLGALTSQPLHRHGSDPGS
How it was run: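 Quantitative HTS in hERG-U2OS cells: thallium entry through the channel reports activity, read as continuous 480/540 nm fluorescence over 2 min after stimulus addition.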

[14] = molecular target: Cytochrome P450 1A2 (Homo sapiens) (UniProt P05177); assay: Cytochrome P450 Family 1 Subfamily A Member 2 (CYP1A2) small molecule antagonists: luciferase reporter qHTS assay (AID 1671199); note: nearly all actives have a fitted effect of over 50% in size; note: potency is the fitted concentration of half-maximal effect
Cytochrome P450 1A2 (Homo sapiens), sequence (P05177 whole entry, looked up): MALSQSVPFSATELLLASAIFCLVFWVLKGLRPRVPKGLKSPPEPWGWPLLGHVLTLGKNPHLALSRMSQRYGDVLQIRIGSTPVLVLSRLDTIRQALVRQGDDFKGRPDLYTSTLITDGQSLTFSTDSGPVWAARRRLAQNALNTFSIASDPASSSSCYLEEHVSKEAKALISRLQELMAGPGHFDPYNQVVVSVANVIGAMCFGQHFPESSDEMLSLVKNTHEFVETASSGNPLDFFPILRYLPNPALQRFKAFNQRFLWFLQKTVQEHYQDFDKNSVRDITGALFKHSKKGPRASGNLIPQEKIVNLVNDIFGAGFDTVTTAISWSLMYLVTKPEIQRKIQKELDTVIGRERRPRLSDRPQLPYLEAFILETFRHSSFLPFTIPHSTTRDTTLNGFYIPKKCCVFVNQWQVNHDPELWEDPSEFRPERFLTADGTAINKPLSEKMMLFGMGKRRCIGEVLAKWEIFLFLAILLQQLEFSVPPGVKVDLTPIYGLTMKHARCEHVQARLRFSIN
How it was run: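 P450-Glo CYP1A2, 1536-well qHTS: enzyme/proluciferin substrate + cpd (DMSO), 10 min RT; NADPH regen, 1 h RT; detection reagent, 20 min; luminescence, RLU.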

[15] = molecular target: Cytochrome P450 3A4 (Homo sapiens) (UniProt P08684); assay: Cytochrome P450 Family 3 Subfamily A Member 4 (CYP3A4) small molecule antagonists: luciferase reporter qHTS assay (AID 1671201); note: nearly all actives have a fitted effect of over 50% in size; note: potency is the fitted concentration of half-maximal effect
Cytochrome P450 3A4 (Homo sapiens), sequence (P08684 whole entry, looked up): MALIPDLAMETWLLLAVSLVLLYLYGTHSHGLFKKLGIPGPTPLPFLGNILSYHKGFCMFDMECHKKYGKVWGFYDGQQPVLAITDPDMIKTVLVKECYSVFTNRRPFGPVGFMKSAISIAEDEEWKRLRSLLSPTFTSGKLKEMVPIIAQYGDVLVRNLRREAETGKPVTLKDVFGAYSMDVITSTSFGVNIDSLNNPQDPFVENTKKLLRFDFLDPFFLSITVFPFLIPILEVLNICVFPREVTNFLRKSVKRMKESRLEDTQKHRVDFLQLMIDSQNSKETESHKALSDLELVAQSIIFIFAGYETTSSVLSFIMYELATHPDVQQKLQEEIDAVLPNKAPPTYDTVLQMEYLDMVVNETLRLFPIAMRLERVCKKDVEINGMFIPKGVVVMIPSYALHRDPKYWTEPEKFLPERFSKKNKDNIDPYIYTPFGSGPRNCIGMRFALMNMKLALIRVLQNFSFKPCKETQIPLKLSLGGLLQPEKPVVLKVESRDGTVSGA
How it was run: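 Inhibition of CYP3A4 is measured as loss of light: the enzyme converts a proluciferin substrate to luciferin, detected luminescently. Reaction ran 1 h at room temperature with NADPH regeneration after a 10 min compound preincubation.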

[16] = molecular target: Nuclear receptor subfamily 1 group I member 2 (Homo sapiens) (UniProt O75469); assay: Human pregnane X receptor (PXR) small molecule agonists, qHTS assay (AID 1346982); note: nearly all actives have a fitted effect of over 35% in size; note: potency is the fitted concentration of half-maximal effect
Nuclear receptor subfamily 1 group I member 2 (Homo sapiens), sequence (O75469 whole entry, looked up): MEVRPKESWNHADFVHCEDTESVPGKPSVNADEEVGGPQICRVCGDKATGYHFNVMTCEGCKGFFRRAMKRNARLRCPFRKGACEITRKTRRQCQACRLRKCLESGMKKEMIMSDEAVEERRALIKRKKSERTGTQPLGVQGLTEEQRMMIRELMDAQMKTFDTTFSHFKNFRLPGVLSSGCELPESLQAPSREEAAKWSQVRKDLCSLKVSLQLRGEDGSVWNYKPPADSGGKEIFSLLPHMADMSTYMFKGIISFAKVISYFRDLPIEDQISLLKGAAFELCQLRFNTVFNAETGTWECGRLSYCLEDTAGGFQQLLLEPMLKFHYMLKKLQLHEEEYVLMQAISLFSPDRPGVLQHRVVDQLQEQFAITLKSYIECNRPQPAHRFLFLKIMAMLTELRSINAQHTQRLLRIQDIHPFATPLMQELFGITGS
How it was run: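 Luciferase signal from ONE-Glo (30 min, room temperature) measured activation of hPXR-driven CYP3A4 reporter expression in PXR-Luc HepG2 cells treated with compounds for 24 hr at 37 C.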

[17] = molecular target: Nuclear receptor subfamily 1 group I member 2 (Rattus norvegicus) (UniProt Q9R1A7); assay: Rat pregnane X receptor (rPXR) activation by small molecules, qHTS assay (AID 1346983); conditions: rPXR luciferase reporter cells, One-Glo luminescence, 24 h; max activation: hits give high values; note: nearly all actives have a fitted effect of over 20% in size
How it was run: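 Luminescent readout (One-Glo luciferase, 30 min room temperature) followed 24 hr compound treatment at 37 C of rPXR cells plated 2,000 per well and preincubated 5hr; qHTS format with compounds delivered in DMSO.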

[18] = molecular target: Nuclear receptor subfamily 1 group I member 2 (Homo sapiens) (UniProt O75469); assay: CYP3A4 induction through human pregnane X receptor (PXR) by small molecules, qHTS assay (AID 1346984); note: nearly all actives have a fitted effect of over 40% in size
How it was run: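 Luminescence readout: luciferase signal after One-Glo (30 min, room temperature), following 3 h at 37C with 3uM final Luciferin-IPA P450 substrate. Cells were DPX-2 (HepG2, PXR/CYP3A4-luc co-transfected) dosed for 24 h.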

[19] = molecular target: Nuclear receptor subfamily 1 group I member 2 (Homo sapiens) (UniProt O75469); assay: Human pregnane X receptor (PXR) activation by small molecules, qHTS assay (AID 1346985); note: nearly all actives have a fitted effect of over 40% in size
How it was run: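 DPX-2 cells (HepG2 co-transfected with a PXR response element and a CYP3A4-promoter luciferase construct) were seeded at 2,000 per well, rested 5 hr at 37C, then exposed to DMSO-dissolved compounds for 24 hr. Activation was read as luciferase luminescence.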

SMILES	Potency [1]	Potency [2]	Potency [3]	Potency [4]	Potency [5]	Potency [6]	Potency [7]	Potency [8]	Potency [9]	Potency [10]	Potency [11]	Potency [12]	Potency [13]	Potency [14]	Potency [15]	Potency [16]	max activation [17]	Potency [18]	Potency [19]
CC(C)N(C(=O)SC/C(Cl)=C/Cl)C(C)C	inactive	inactive	inactive	inactive	inactive	inactive	inactive	inactive	inactive	inactive	3.19 µM (active)	31.9 µM (active)							
CN	inactive	inactive	inactive	inactive	inactive								inactive						
CCN(CC)C(=O)N[C@@H]1C=C2c3cccc4[nH]cc(c34)C[C@@H]2N(C)C1	inactive	inactive	inactive	inactive	inactive		inactive		inactive										
CCC1(CC)C(=O)N=C(O)NC1=O	inactive	inactive	inactive	inactive	inactive	inactive	inactive	inactive	inactive	inactive	inactive	inactive	inactive	inactive	inactive				
O=C(NC(=O)c1c(F)cccc1F)Nc1ccc(Oc2ccc(C(F)(F)F)cc2Cl)cc1F	inactive	inactive	61.1 µM (active)	inactive		inactive	inactive	inactive	inactive	inactive	inactive	25.2 µM (active)	34.7 µM (active)	inactive	inactive	19.3 µM (active)			
CC(=O)O.CC(=O)O.CC(=O)O.CC(=O)O.CC(=O)O.CC(=O)O.CC(=O)O.O.O.[Cr].[Cr].[Cr]	inactive	inactive	inactive	inactive	inactive								inactive						
COc1ccc(Cc2nccc3cc(OC)c(OC)cc23)cc1OC	9.44 µM (active)	inactive	13.3 µM (active)	inactive									inactive	inactive		16.8 µM (active)	-16.6%	inactive	inactive
CC[C@H](C)[C@H]1O[C@]2(C=C[C@@H]1C)C[C@@H]1C[C@@H](C/C=C(\C)[C@@H](O[C@H]3C[C@H](OC)[C@@H](O[C@H]4C[C@H](OC)[C@@H](NC)[C@H](C)O4)[C@H](C)O3)[C@@H](C)/C=C/C=C3\CO[C@@H]4[C@H](O)C(C)=C[C@@H](C(=O)O1)[C@]34O)O2	6.86 µM (active)	17.2 µM (active)	6.11 µM (active)	6.11 µM (active)	15.4 µM (active)	inactive	inactive	inactive	inactive	63.3 µM (active)	35.6 µM (active)	35.6 µM (active)	inactive	35.6 µM (active)	1.59 µM (active)				
CCCCn1cc[n+](C)c1.[Cl][Fe-]([Cl])([Cl])[Cl]	inactive	inactive	inactive	inactive	inactive								inactive						
CNC(=O)O/N=C(\C)C(C)S(C)(=O)=O (configuration not stated)	inactive	inactive	inactive	inactive	inactive	355 µM (active)		447 µM (active)	inactive		inactive	inactive	inactive	inactive	inactive				
COc1ccc2c3c1O[C@H]1[C@H](O)CC[C@H]4[C@@H](C2)N(C)CC[C@@]341	inactive	inactive	inactive	inactive	inactive	inactive	inactive	inactive	inactive	inactive	inactive		inactive	inactive					
CC(=O)[O-].CC(=O)[O-].[Co+2]	inactive	inactive	inactive	inactive	inactive								inactive						
Brc1ccc(Oc2ccc(Br)cc2Br)c(Br)c1	inactive	inactive		inactive	inactive	inactive	inactive	inactive	inactive	inactive	0.142 µM (active)	12.6 µM (active)	inactive	12.6 µM (active)		30.7 µM (active)			
Nc1c(Cl)c(Cl)c(Cl)c(Cl)c1Cl	inactive	inactive	inactive	inactive	inactive	inactive	inactive	inactive	inactive		inactive	inactive	inactive	1.3 µM (active)					
CC(Cc1ccc2c(c1)OCO2)NO (configuration not stated)	inactive	inactive		inactive	inactive	inactive	inactive	inactive	inactive	38.6 µM (active)	48.6 µM (active)	34.4 µM (active)	inactive	6.11 µM (active)		inactive			
CCCCn1cc[n+](C)c1 (tested in a mixture with another compound)	inactive	inactive	inactive	inactive	inactive								inactive						
CN1C(=O)[C@@H](NC(=O)c2cc3ccccc3[nH]2)N=C(c2ccccc2)c2ccccc21	inactive	inactive	inactive		inactive	inactive	inactive	inactive	inactive	inactive	inactive	4.9 µM (active)		inactive	inactive	inactive	-0.0388%	inactive	inactive
CNC(=O)Oc1cc(C)cc(C(C)C)c1	inactive	inactive		inactive	inactive	0.633 µM (active)	0.399 µM (active)	0.178 µM (active)	5.03 µM (active)	39.9 µM (active)	20 µM (active)	inactive	inactive	20 µM (active)	inactive				
